Only some compounds are listed: those with a hit (about 7.3% of all), similar ones and a draw of the others.
SMN2 splice up: enhancers of SMN2 splice variant expression; Potency, µM (highest dose often 46.1 µM), for the others: at the top dose activity change, positive = activation, hits mostly activators; HEK293 SMN2-luciferase splicing reporter, luminescence, 30-36 h; actives 2.8% (n = 210,000); note: % of control where 0% means no effect; nearly all actives have a fitted effect of over 55% in size
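HEK293 cells carry an SMN2 […]–luciferase reporter in which exon 7 inclusion puts luciferase in frame. Cells were plated 10-12 h before compound addition, then incubated 30-36 h at 37C. ONE-Glo luminescence was read; sodium butyrate at 4.5 mM final served as control.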
FLuc modulator: inhibits or activates purified firefly luciferase, miR-21 counter-screen; P08659; purified FLuc, Km substrates, luminescence inhibition; Potency, µM (top dose mostly 57.5 µM), without a hit: at the highest dose activity change, negative = inhibition, most hits filed as inhibitors; actives 6.9% (n = 360,000); AID 588342;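 note: plate controls were vehicle for no effect and reference inhibitor for full effect; nearly all actives have a fitted effect of over 55% in size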
Target sequence (P08659 whole entry, looked up): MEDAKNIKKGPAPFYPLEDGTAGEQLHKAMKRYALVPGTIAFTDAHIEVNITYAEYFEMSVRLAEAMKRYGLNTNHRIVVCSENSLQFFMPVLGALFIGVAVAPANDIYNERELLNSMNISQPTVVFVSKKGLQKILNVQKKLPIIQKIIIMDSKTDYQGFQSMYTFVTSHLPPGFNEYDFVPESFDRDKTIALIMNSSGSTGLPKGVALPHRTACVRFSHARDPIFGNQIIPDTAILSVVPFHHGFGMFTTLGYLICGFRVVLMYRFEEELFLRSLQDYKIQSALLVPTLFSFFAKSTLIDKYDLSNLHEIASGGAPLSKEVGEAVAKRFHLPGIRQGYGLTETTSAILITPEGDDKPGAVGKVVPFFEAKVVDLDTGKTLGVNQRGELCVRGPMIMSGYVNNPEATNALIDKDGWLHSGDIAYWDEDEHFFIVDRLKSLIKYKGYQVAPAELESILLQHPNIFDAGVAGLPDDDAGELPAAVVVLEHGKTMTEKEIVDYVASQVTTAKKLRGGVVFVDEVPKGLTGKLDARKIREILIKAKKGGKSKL
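Biochemical qHTS of compounds, final roughly 60 µM downward over six points, against 10 nM purified firefly luciferase using Km concentrations of substrates (10 uM D-luciferin, 10 uM ATP) in Tris acetate pH 7.5 buffer; luminescence output.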
NPC1 promoter act: activators of NPC1 promoter; Huh7 NPC1 promoter luciferase reporter, 24 h; Potency, µM (doses to about 9.22 µM), for inactives: at the highest dose activation, usual class: activators; actives 2.4% (n = 320,000); AID 485313; note: % of control where 0% means no effect; nearly all actives have a fitted effect of over 60% in size
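Stably transfected Huh7 (NPC1 promoter→luciferase), 1500 cells/well in Opti-MEM + 10% FBS, 2 h settle, then compound 24 h at 37 °C. Luminescence after 10 min with Amplite reagent.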
ELG1 genotoxic: induces genotoxicity in HEK293T cells with luciferase-tagged ELG1; HEK293T ELG1-luciferase reporter, luminescence, 16 h; Potency, µM (titrated, usually from 46 µM), inactives show at the highest dose activity change, positive = activation, hits mostly activators; actives 1.3% (n = 330,000); AID 504466; note: % of control where 0% means no effect; nearly all actives have a fitted effect of over 60% in size
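Genotoxic stress is detected as increased luminescence from luciferase-tagged ELG1 in HEK293T cells, measured with ONE-Glo after a 16 hr treatment at 37 °C.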
Rab9 promoter act: activates the Rab9 promoter | Huh7 Rab9 promoter-luciferase reporter, luminescence, 24 h | Potency, µM (series often up to 9.22 µM), for the others: top-dose activation, negative = inhibition, most hits filed as activators | actives 2.8% (n = 320,000); note: % of control where 0% means no effect; nearly all actives have a fitted effect of over 60% in size
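Steps: seed 1500 Huh7 Rab9-luc cells per well, rest 2 h at 37 °C; add compound in DMSO; incubate 24 h; add luciferase reagent, 10 min ambient; read luminescence.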
KinaseGlo FLuc: blocks Kinase-Glo luciferase, a counter-screen artifact. Q27757. Kinase-Glo luciferase, ATP luminescence, 8 min. Potency, µM (series often up to 38.3 µM), for the others: at the highest dose activity change, negative = inhibition, actives largely listed as inhibitors. actives 0.28% (n = 200,000); note: % is set by controls: 0 for no effect and ±100 for the full control effect; nearly all actives have a fitted effect of over 60% in size
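Recombinant Kinase-Glo luciferase, 10 uM ATP (linear range), luciferin; imidazole pH 7.2 / KCl / MgCl2 / Tween / BSA buffer; 8 min RT; luminescence.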
Starred values were filed as active, the others as inactive; u = inconclusive; x = no result given; [ ] = dose if it differs, or a comment. Calls come from the whole dose curve; as a rule, active = well fitted curve in the direction sought with a large enough effect; inconclusive = small, poorly fitted or top-dose-only effect, or another doubt; inactive = no such curve, though single readings can be large; an effect the other way counts as inactive or inconclusive. Potency is the fitted concentration of half-maximal effect.

SMILES	SMN2 splice up	FLuc modulator	NPC1 promoter act	ELG1 genotoxic	Rab9 promoter act	KinaseGlo FLuc
CCCC#Cc1ccc2c(c1)COc1c3ccccc3nn1-2	x	1.51µM*	0.891µM*	u	0.562µM*	x
CCOc1ccc(N2Cc3ncccc3C2=O)cc1	10µM*	13.5µM*	3.16µM*	u	2.51µM*	u
O=C(O)c1ccc(/C=N/Nc2ncc(Cl)cc2Cl)cc1	x	u	16.0%	7.7%	26.4%	x
O=C(N/N=C/c1ccccn1)c1ccc([N+](=O)[O-])cc1Cl	x	19µM*	-4.8%	2.0%	1.5%	x
CCn1c(SCC(=O)Nc2ccc(-c3nc4ccc(C)cc4s3)cc2)nnc1-c1ccccc1	0.562µM*	u	u	u	0.631µM*	-0.3%
COc1ccc(-c2nc(CS(=O)CC(=O)N3CCOCC3)c(C)o2)cc1OC (stereo unspecified)	x	-0.8%	-4.7%	4.7%	0.3%	x
Cc1ccc(CSc2nc3cccnc3n2Cc2ccc(C(=O)NCc3cccs3)cc2)cc1	x	0.953µM*	x	x	x	x
Cc1nc2ccccc2c2oc(C(=O)Nc3ccc4c(c3)OCCO4)cc12	-13.1%	15.1µM*	11.5%	-2.7%	-0.9%	-0.6%
CCC(=O)Nc1ccc(C(=O)Nc2ccc(OC)cc2[N+](=O)[O-])cc1	x	-1.7%	-0.1%	11.3%	-5.1%	x
Cc1ccc(S(=O)(=O)N2[C@@H](c3ccc(Cl)cc3)C(C(=O)O)=CC[C@H]2c2ccc(Cl)cc2)cc1	x	6.5%	-1.5%	-1.3%	1.4%	x
CC1CCC/C(=C\Nc2ccc(O)cc2)C1=O (stereo unspecified)	-10.5%	21.3µM*	2.3%	18.4µM*	u	-9.5%
COc1ccc(C(=O)Nc2ccc(S(=O)(=O)Nc3onc(C)c3C)cc2)cc1	2.8%	21.3µM*	-0.5%	2.9%	-6.0%	1.8%
Cc1ccnc(NC(=O)c2cccc(NC(=O)COc3ccccc3)c2)c1	28.9%	16.9µM*	-3.3%	3.7%	4.4%	-2.4%
CC(=O)c1ccc(N2CCN(c3ccnc4cc(Cl)ccc34)CC2)cc1	x	4.5%	-2.2%	-19.8%	-3.1%	x
CCCCOc1ncnc2c1[nH]c1ccc(OC)cc12	u	1.69µM*	0.562µM*	u	1.41µM*	-4.1%
CCOc1cc(/C=C/c2cc(C(=O)O)c3ccccc3n2)ccc1OC	22.4µM*	1.35µM*	u	u	u	0.1%
N=C1S/C(=C\c2ccc(-c3ccccc3C(=O)O)o2)C(=O)N1c1ccc2c(c1)OCO2	x	9.53µM*	-4.0%	-0.3%	-11.5%	x
O=C(CN1c2ccccc2Sc2ccccc21)NNC(=O)Nc1cccc(Cl)c1	x	2.7%	1.6%	-3.4%	-3.3%	x
Cc1ccc2c(Cl)cc(Cl)c(OCC(=O)O)c2n1	-1.8%	-12.7%	-3.0%	-2.6%	-2.1%	1.4%
COc1cccc(-c2ccc(-c3noc(-c4ccccc4Br)n3)c(OC)n2)c1	-3.9%	u	x	x	x	x
O=C(COc1ccc(F)cc1Cl)NC1CCCCCC1	x	8.49µM*	3.98µM*	u	2.24µM*	x
Cc1ccc(NC(=O)CSc2nc(=O)n(CCCN3CCOCC3)c3c2CCCC3)cc1F	x	0.6%	-3.5%	-1.3%	-10.1%	x
CCC(=O)Nc1cccc(-c2nnc(-c3cccc(NC(=O)CC)c3)o2)c1	-19.1%	u	0.7%	-6.0%	-3.2%	3.6%
COc1ccc(S(=O)(=O)N2CCC(C(=O)NCc3ccccn3)CC2)cc1C	15.5%	10.4%	-1.1%	-4.1%	-0.7%	0.8%
Cc1nc(=O)c(-c2ccccc2)c(C)n1CCO	-7.2%	2.1%	-1.6%	-0.2%	0.4%	-1.0%
SMILES	SMN2 splice up	FLuc modulator	NPC1 promoter act	ELG1 genotoxic	Rab9 promoter act	KinaseGlo FLuc
CC(C)COc1cccc(-c2cc(C(=O)N/N=C/c3ccncc3)c3ccccc3n2)c1	x	0.953µM*	-3.7%	-8.2%	-2.8%	x
CSc1nnc(NC(=O)C23CC4CC(CC(C4)C2)C3)s1	x	23.9µM*	u	3.3%[9.26 µM]	u	x
CCCCCCCCNC(C)C(O)c1ccc(SC(C)C)cc1 (stereo unspecified)	-19.2%	1.8%	-0.1%	9.3%	1.2%	3.3%
c1ccc2c(c1)Cc1cc3ccccc3nc1-2	3.98µM*	0.953µM*	1.26µM*	3.66µM*	0.398µM*	10µM*
Cc1ccc(-n2[nH]c3c4c(ccc3c2=O)C(=O)c2ccccc2C4=O)cc1	-1.1%	1.1%	-1.4%	3.8%	-8.3%	-1.0%
N#CCc1nc(CSc2nc3ccccc3s2)cs1	25.3%	u	28.8%	18.4µM*	u	-10.5%
CCOC(=O)C1=C(COC(=O)c2cccc(Br)c2)NC(=O)NC1C (stereo unspecified)	x	2.0%	9.2%	1.6%	-0.1%	x
CNc1c([N+](=O)[O-])cnn1-c1ccc(Cl)cc1Cl	8.7%	-2.2%	-1.5%	-0.1%	4.8%	-1.3%
Cc1ccccc1C(=O)NNC(=O)C12CC3CC(CC(C3)C1)C2	7.2%	1.8%	-3.6%	-0.7%	-5.5%	-2.3%
Nc1c(C(=O)C2CC2)sc2nc3c(cc12)CCC3	x	8.49µM*	2.51µM*	u	u	-2.7%
Fc1cccc(C2NN=C(c3ccccc3)S2)c1 (stereo unspecified)	11.2µM*	1.07µM*	2.24µM*	2.31µM*	2.82µM*	-26.2%
Brc1ccsc1-c1csc(-c2ccncc2)n1	x	u	25.3%	u	27.9%	x
O=C(O)c1ccc(NC(=O)c2cccc(C(=O)Nc3ccc(C(=O)O)cc3)n2)cc1	x	u	-2.5%	-0.1%	-3.6%	x
COc1ccc(C(=O)Nc2nc3ccccc3s2)cc1OC	x	-3.2%	1.3%	2.5%	-1.9%	-1.2%
c1ccc(OCCCn2nnc(-c3cccnc3)n2)cc1	-10.8%	-3.0%	-5.7%	6.4%	0.5%	4.0%
Cc1ccc(NC(=O)CCN2C(=O)C3C4CCC(C4)C3C2=O)cc1Cl (stereo unspecified)	x	u	2.9%	4.1%	-0.2%	x
CCc1ccc2nc(/N=C(\N)NC(=O)c3ccccc3)nc(C)c2c1	x	6.01µM*	22.7%	3.7%	u	x
CCOC(=O)Cn1c(=O)c2c(nc3n2CCN3c2ccc(CC)cc2)n(C)c1=O	x	13.5µM*	x	x	x	x
Cc1ccc(/C=C/C2=NN(C)C(=O)CC2)cc1	11.2µM*	6.75µM*	3.55µM*	u	0.891µM*	u
Cc1cccc(CCNC(=O)c2sc3nc4n(c(=O)c3c2C)CCCC4)c1	x	13.5µM*	x	x	x	x
COCCN(C(=O)CNC(=O)c1cccs1)C(C(=O)NC1CCCCC1)c1ccco1 (stereo unspecified)	-10.7%	2.9%	1.4%	-2.6%	7.4%	-1.7%
CC(=O)c1ccc(CCCCCCCCCC(=O)O)s1	9.1%	u	-0.8%	0.2%	-3.9%	2.9%
Cc1cccc(C)c1N(CC(=O)N1CCOCC1)S(C)(=O)=O	x	1.0%	-1.7%	2.5%	5.3%	x
Cn1c(SCC(=O)Nc2ccccc2Cl)nnc1C1CC1	x	-2.9%	2.4%	-9.9%	0.2%	x
O=C(O)c1cc(-c2c[nH]c3ccccc23)nc2ccc3ccccc3c12	2.6%	1.2µM*	16.9%	-10.7%	16.5%	5.1%

Screens as filed in PubChem.
